Tb PYK inh – inhibitors of Trypanosoma brucei pyruvate kinase; 410,000 tested, 0.12% active; TbPYK enzyme, Kinase-Glo Plus ATP luminescence, 45 min; Potency, µM (doses to about 76.8 µM), for the others: at the highest dose activity, negative = inhibition, most hits filed as inhibitors; AID 624173; further: potency means the concentration at half of the fitted maximal effect; on the % scale 0 is the no-effect control and ±100 the full control effect; nearly all actives have a fitted effect of over 50% in size
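Luminescent Kinase-Glo Plus end-point after 45 min room-temperature reaction of T. brucei pyruvate kinase started with 130 uM ADP (final). Buffer TEA 50 mM pH 7.2 with KCl, MgCl2, BSA, Tween-20; titration-based qHTS with fitted concentration-effect curves.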
Shiga toxin inh – Shiga toxin inhibition; AID 2315; inhibition, % at 38.7 µM; 290,000 tested, 9.2% active; Vero cells, Shiga toxin protein synthesis inhibition reporter; in the data active means inhibition mostly above about 28%, no sharp cut-off; inactive means mostly below about 43%; further: 0% is about no effect
CHX counter – affects cycloheximide protein synthesis inhibition readout, counter-screen. cell reporter, cycloheximide protein synthesis inhibition counterscreen. max response, %. 300,000 tested, 12% active. AID 2314; in the data active means max response mostly above about 13%, no sharp cut-off; inactive means mostly below about 14%; further: read at 38.3 µM for the half of the compounds with a filed dose; 0% is about no effect
RE007 growth inh – less growth of the S. pombe RE007 Vpr strain; 360,000 tested, 0.21% active; Potency, µM (titrated, usually from 92.2 µM), for inactives: top-dose activity change, negative = less growth, actives largely listed as inhibitors; S. pombe RE007 Vpr strain, BacTiter-Glo ATP luminescence, 24 h; AID 651644; active means well fitted falling curve with a large enough effect; inconclusive means small, poorly fitted or top-dose-only effect; inactive means no such curve, though single readings can be large or run the other way; further: potency means the concentration at half of the fitted maximal effect; on the % scale 0 is the no-effect control and ±100 the full control effect; nearly all actives have a fitted effect of over 50% in size
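Fission yeast RE007 carrying one integrated HIV-1 vpr copy, seeded at OD 0.01 in PMG+AL medium with 23 nL pinned compound. Grown 24 h at 30 degrees; viability read by BacTiter-Glo luminescence after 5 min.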
Giardia FBPA inh – Giardia lamblia aldolase inhibition | A8B2U2 | purified Giardia FBPA | Potency, µM (series often up to 59.6 µM), without a hit: at the top dose activity, negative = inhibition, actives largely listed as inhibitors | 290,000 tested, 0.71% active | AID 2451; further: potency means the concentration at half of the fitted maximal effect; on the % scale 0 is the no-effect control and ±100 the full control effect; nearly all actives have a fitted effect of over 55% in size
Target sequence (A8B2U2 whole entry, looked up): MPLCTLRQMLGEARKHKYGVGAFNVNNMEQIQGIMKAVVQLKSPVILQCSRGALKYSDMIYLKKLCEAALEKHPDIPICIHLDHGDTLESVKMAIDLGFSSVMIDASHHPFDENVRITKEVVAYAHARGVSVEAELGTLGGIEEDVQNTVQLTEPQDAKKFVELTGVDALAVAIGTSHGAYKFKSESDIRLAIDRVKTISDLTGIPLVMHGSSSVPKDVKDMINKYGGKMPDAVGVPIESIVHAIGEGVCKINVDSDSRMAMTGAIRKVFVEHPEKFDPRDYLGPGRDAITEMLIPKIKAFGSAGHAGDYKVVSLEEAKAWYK
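40 nM FBPA preincubated 10 min at RT with compound (up to 57.5 uM final), then substrate plus GAPDH/TPI/NAD/arsenate coupling and diaphorase/resazurin added. Fluorescence read after 20 min at RT, 525/598 nm.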
LmPK inhibitor – LmPK (Leishmania mexicana) enzyme inhibition. AID 1721. Q27686. 290,000 tested, 0.37% active. Potency, µM (doses to about 57.5 µM), for inactives: top-dose activity change, negative = inhibition, actives largely listed as inhibitors. purified LmPK, Kinase-Glo ATP luminescence, 1 h; further: potency means the concentration at half of the fitted maximal effect; on the % scale 0 is the no-effect control and ±100 the full control effect
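Screened at intermediate enzyme activity to detect both inhibitors and activators: LmPK at 0.1 nM, with a 0.5 nM enzyme column as activation reference. PEP 0.5 mM, ADP 0.1 mM; ATP detected by luminescence after 1 h.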
Starred values were filed as active, the others as inactive; ? = inconclusive; · = no result given; [ ] = remark or other dose. Many of the other results were omitted from the sample, so hits are more common in it than they were. Unless noted, the call rests on the fitted dose curve; in most records, active means well fitted curve in the direction sought with a large enough effect; inconclusive means small, poorly fitted or top-dose-only effect, or another doubt; inactive means no such curve, though single readings can be large; an effect the other way counts as inactive or inconclusive.

SMILES	Tb PYK inh	Shiga toxin inh	CHX counter	RE007 growth inh	Giardia FBPA inh	LmPK inhibitor
O=C(Nc1ccn(Cc2ccccc2F)n1)c1ccc(COc2ccccc2Cl)cc1	-7%	-5	3	-16%	-7%	0%
O=C(COC(=O)C1CC1)Nc1cccc(Cl)c1	0%	·	·	-10%	·	·
COc1ccc(/C=C(/C(=O)c2cccs2)N2C=CC=CC2=C(C#N)C#N)cc1	-22%	47*	41*	0%	-4%	-5%
CCn1nc(C)cc1C(=O)N1CCCC(C(=O)c2ccccc2SC)C1 (configuration not stated)	3%	-5	1	-10%	15%	-1%
O=C(CSc1nnc(-c2ccco2)o1)c1ccc(F)c(F)c1	8%	22	7	1%	1%	-7%
COc1cccc(OC)c1-c1nn2c(-c3ccco3)nnc2s1	·	200*	56*	1%[3.69 µM]	-2%	-2%
Cc1cc(C)n(-c2ccc(C(=O)Nc3ccc4c(c3)OCO4)cc2)n1	2%	26	15	29%	-9%	1%
COC(=O)c1ccc(OCCOc2ccccc2C)cc1	4%	105	12*	11%	5%	-5%
O=C(NCCOc1ccccc1)c1cc2ccccc2o1	1%	117*	45*	-14%	11%	-1%
CCc1nnc(NC(=O)COC(=O)c2cc(OC)cc(OC)c2)s1	-5%	·	·	-9%	·	·
COc1cccc(N2CCN(C(=O)/C=C/c3ccco3)CC2)c1	0%	60	41*	10%	-25%	-1%
N#Cc1ccc(CSc2ccccn2)c(Cl)c1	-5%	117	25*	6%	-5%	0%
CCCCNC(=O)c1ccc(Cn2c(=S)[nH]c3c([nH]c4ccc(OC)cc43)c2=O)cc1	?	-8	1	-2%	5%	-1%
Cc1ccc(C(=O)N2N=C(c3ccccc3O)CC2c2ccccc2)cc1 (configuration not stated)	-11%	-1	-1	2%	7%	-3%
O=C(COC(=O)c1ccco1)c1ccc2ccccc2c1	-7%	124	56*	?	0%	2%
O=C(Nc1ccc(Br)cc1)c1ccc(-n2cnnn2)cc1	-14%	1	9	-7%	-18%	-8%
COc1ccc(C(=O)OCC(=O)Nc2ccc(OC(F)F)cc2)c(OC)c1	8%	-17	-5	-1%	8%	1%
CNC(=S)N(C)c1ccccc1	9%	-13	-6	-3%	-4%	-8%
O=C(Cc1ccccc1[N+](=O)[O-])NNC(=O)Nc1ccc2c(c1)OCO2	1%	2	0	-8%	0%	-1%
COc1ccc(CNC(=O)Cn2ccc3cc(S(=O)(=O)N4CCCCC4)ccc32)c(OC)c1	-4%	·	·	·	·	·
O=C(Nc1cccc(S(=O)(=O)N2CCCCC2)c1)c1ccccn1	2%	26	27*	1%	-12%	-3%
CCOc1ccc(-c2nc(CSCC(=O)N3CCN(c4cccc(C(F)(F)F)c4)CC3)c(C)o2)cc1	-4%[15.4 µM]	·	·	·	·	·
COC(=O)c1cccc(NC(=O)Nc2ccc(Cl)cc2)c1	0%	48*	28*	9%	2%	-9%
Cc1ccccc1OCC(=O)Nc1ccccc1CO	-7%	78*	14	-16%	10%	-3%
Cc1cc(Br)ccc1SCC(=O)N1CCN(S(=O)(=O)c2ccccc2)CC1	-3%	38*	33*	-7%	·	-7%
SMILES	Tb PYK inh	Shiga toxin inh	CHX counter	RE007 growth inh	Giardia FBPA inh	LmPK inhibitor
Cc1ccc(NC(=O)c2ccc(S(=O)(=O)NCC3CCCO3)cc2)cc1 (configuration not stated)	2%	31*	9	-8%	0%	2%
Cc1nc(-c2ccc(Cl)cc2)sc1CCNC(=O)C(=O)Nc1ccc2c(c1)OCO2	-4%	·	·	·	·	·
Cc1ccc(CNC(=O)CSCc2cccc(F)c2)cc1	-1%	65	46*	-4%	12%	0%[11.5 µM]
Cc1[nH]c2ccccc2c1-c1csc(N)n1	-10%	7	-3	1%	-30%	-3%
COC(=O)[C@H](CC(C)C)NC(=O)Cn1cnc2c(NCc3ccccc3)ncnc21	-1%	·	·	6%[18.4 µM]	·	·
COc1ccc(C(=O)N2CCCc3ccccc32)cc1	-1%	9	6	-15%	6%	1%
CCC(=O)/C=C1/Sc2ccc(OC)cc2N1CC	-8%	22	-3	-7%	-8%	-2%
O=[N+]([O-])c1ccccc1Nc1ccccc1[N+](=O)[O-]	-4%	·	·	2%	·	·
O=C(CSc1nnc(SCc2ccccc2)s1)N/N=C/C=C/c1ccccc1[N+](=O)[O-]	13%	-7	5	-12%	3%	-1%
CCOc1cccc(C(=O)NC(=S)Nc2cccc(C)c2)c1	-2%	65*	9	-27%	-3%	5%
Cc1ccc(C(=O)c2cnc3cc4c(cc3c2S(=O)(=O)c2ccccc2)OCCO4)cc1	-3%	100*	68*	-13%	-17%	1%
O=C1Nc2ccc(NS(=O)(=O)c3cccs3)c3cccc1c23	6%	9	12	8%	8.9µM*	3%
COc1cc(/C=N/Nc2snc(SC)c2C#N)ccc1O	-13%	34	27*	2%	6%	-1%
CCOc1ccc(N=C(NN)c2ccc3ccccc3n2)cc1	-24%	31*	44*	-1%	?	1%
Clc1ccc2oc(-c3ccccn3)nc2c1	-3%	118*	44*	-21%	-9%	-1%
CCOC(=O)Cc1csc(N/N=C/c2cccc([N+](=O)[O-])c2)n1	1%	-5	16	1%	17%	-2%
Nn1c(Cc2ccccc2)n[nH]c1=S	-24%	50	18*	8%	-16%	2%
CCOc1ccccc1NC(=O)CCS(=O)(=O)c1cccc2nonc12	-1%	-17	-2	8%	0%	-1%
CCc1ccc(NC(=O)c2cnn3ccccc23)cc1	-25%	4	43*	-1%	-13%	-20%
CN(C(=O)CSc1nc2[nH]ncc2c(=O)[nH]1)c1ccccc1	5%	·	·	-22%	·	·
O=C(COc1ccc2c(c1)OCO2)Nc1ccccc1C(F)(F)F	2%	87*	31*	-12%	0%	-1%
Cc1nn(C)c(Cl)c1/C=N/OC(=O)c1ccccc1	-5%	-1	16*	-24%	7%	-8%
Cc1ccc(Nc2nnc(SCn3nnc4ccccc4c3=O)s2)cc1	2%	116*	31*	-12%	-12%	7%
O=[N+]([O-])c1ccc2nn(Cc3ccccc3)cc2c1	1%	19	1	-14%	5%	1%
COc1ccccc1CN(C)C(=O)COC(=O)c1cc(C)oc1C	-3%	·	·	16%	·	·
